Compounds without any hit were thinned out: in the full panel of roughly 83,000, 20% have a hit.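 Results are percent growth after 48 hours of single-concentration exposure. 100 means growth as in untreated cells, lower positive values show inhibition; negative values down to -100 show cell death.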 The source made the active and inactive calls. Rule for the calls: active = growth percent below 10; inactive = the rest.
What was measured:
Assay in all cases: NCI-60 one-dose screen, 48 h (100 = growth as untreated, 0 = no growth, -100 = all killed)
Settings in all cases: 10 µM unless noted
T-47D breast = system: T-47D breast
BT-549 breast = system: BT-549 breast
MDA-MB-435 melanoma = system: MDA-MB-435 melanoma
SW-620 colon = system: SW-620 colon
MCF7 breast = system: MCF7 breast
HCT-116 colon = system: HCT-116 colon
HCC-2998 colon = system: HCC-2998 colon
KM12 colon = system: KM12 colon

Measured: growth

COc1ccc2nc3c(cc2c1)C(=O)CC(c1ccccc1)C3 (configuration not stated)
active: MDA-MB-435 melanoma -67.7%
inactive: T-47D breast 75% | BT-549 breast 51.7% | SW-620 colon 17.8% | MCF7 breast 56.2% | HCT-116 colon 11.1% | HCC-2998 colon 91.3% | KM12 colon 10.8%

Cc1ccc(NCCN2CCCCC2)c2c(=O)c3ccccc3sc12
inactive: T-47D breast 28.7% | BT-549 breast 58.6% | MDA-MB-435 melanoma 31.4% | SW-620 colon 15.3% | HCT-116 colon 18% | HCC-2998 colon 33.3% | KM12 colon 32.6%
active: MCF7 breast -3.15%

C=C(C)[C@@H]1CC[C@]2(COCCC#N)CC[C@]3(C)[C@H](CC[C@@H]4[C@@](C)(CCCNCCC#N)[C@H](C(=C)C)CC[C@]43C)[C@@H]12
active: MDA-MB-435 melanoma 1.59% [100 µM] | SW-620 colon -38.3% [100 µM] | MCF7 breast 9.79% [100 µM] | HCT-116 colon -53.8% [100 µM]
inactive: T-47D breast 23.4% [100 µM] | BT-549 breast 41% [100 µM] | HCC-2998 colon 12.9% [100 µM] | KM12 colon 27.4% [100 µM]

O=C(NCc1ccccc1)C(Cl)Cl
inactive: T-47D breast 102% | BT-549 breast 122% | MDA-MB-435 melanoma 103% | SW-620 colon 107% | MCF7 breast 90.1% | HCT-116 colon 108% | HCC-2998 colon 107% | KM12 colon 101%

CC1=CC[C@@H]2C(C)(C)[C@@H](O)CC[C@@]2(C)[C@@H]1COc1ccc2ccc(=O)oc2c1
active: T-47D breast -10.1%
inactive: BT-549 breast 18% | MDA-MB-435 melanoma 77.6% | SW-620 colon 79.2% | MCF7 breast 77.8% | HCT-116 colon 44.6% | HCC-2998 colon 88% | KM12 colon 40.4%

Cc1nn(-c2ccccc2)c(N2CCOCC2)c1-c1nc2ccc([N+](=O)[O-])cc2[nH]1
inactive: T-47D breast 95.8% | BT-549 breast 96.8% | MDA-MB-435 melanoma 96.1% | SW-620 colon 116% | MCF7 breast 96.6% | HCT-116 colon 97.8% | HCC-2998 colon 133% | KM12 colon 103%

CCCCCCCCCCCCCC[n+]1cccc(C(N)=O)c1
inactive: T-47D breast 49.8% | MCF7 breast 39.4% | HCT-116 colon 20.8%
active: BT-549 breast -49.9% | MDA-MB-435 melanoma -36.5% | SW-620 colon 0.686% | HCC-2998 colon -51.8% | KM12 colon -87.1%

CCOC(=O)c1nn(C2CCCCO2)c2ccc(NC(=O)CN3CCOCC3)cc12 (configuration not stated)
inactive: T-47D breast 98.9% | BT-549 breast 101% | MDA-MB-435 melanoma 106% | SW-620 colon 104% | MCF7 breast 97.3% | HCT-116 colon 90.5% | HCC-2998 colon 109% | KM12 colon 105%

COc1ccc2c3ccnc(C(F)(F)F)c3n(CCCCN)c2c1
inactive: T-47D breast 52.1% | BT-549 breast 52.4% | MDA-MB-435 melanoma 45.9% | SW-620 colon 38.5% | MCF7 breast 35.5% | HCT-116 colon 16.5% | HCC-2998 colon 95.7% | KM12 colon 54.8%

CC(C)c1ccc(/C=N/N=C(N)N)cc1
inactive: T-47D breast 91% | BT-549 breast 86.3% | SW-620 colon 36.2% | HCT-116 colon 84.3% | HCC-2998 colon 50.9% | KM12 colon 27.7%
active: MDA-MB-435 melanoma -28.7% | MCF7 breast 8.1%

Cc1cccc(C[C@H](NC(=O)Nc2ccc(Cl)cc2F)C(=O)N[C@@H]2C(=O)N3C[C@H](OC(=O)CCN(C)C)C[C@H]3C(=O)N3CCCC[C@H]3C(=O)N[C@@H](C)C(=O)N3C[C@H](C)C[C@H]3C(=O)O[C@H]2C)c1
active: BT-549 breast 4.55% | HCT-116 colon -29%
inactive: T-47D breast 13.8% | MDA-MB-435 melanoma 14.6% | SW-620 colon 30.2% | MCF7 breast 13.4% | HCC-2998 colon 19% | KM12 colon 23%

CC(C)CCSc1nc(N)nc2nc[nH]c12
inactive: T-47D breast 89.1% | BT-549 breast 140% | MDA-MB-435 melanoma 116% | SW-620 colon 113% | MCF7 breast 96.1% | HCT-116 colon 92.9% | HCC-2998 colon 101% | KM12 colon 92.6%

Cc1ccc(S(=O)(=O)Oc2ccc([N+](=O)[O-])cc2[N+](=O)[O-])cc1
inactive: T-47D breast 94.5% | MDA-MB-435 melanoma 25.2% | SW-620 colon 18.4% | MCF7 breast 70.7% | HCC-2998 colon 99.8% | KM12 colon 102%
active: BT-549 breast -8.38% | HCT-116 colon 5.12%

CCN(CCNc1ccc(C)c2sc3cc(Cl)ccc3c(=O)c12)CC(C)O (configuration not stated)
inactive: T-47D breast 31.7% | BT-549 breast 110% | SW-620 colon 11.9% | MCF7 breast 36.7% | KM12 colon 39.2%
active: MDA-MB-435 melanoma 6% | HCT-116 colon 9.99% | HCC-2998 colon 5.33%

CCCCN(CCCC)CC(O)c1ccc(OCc2ccccc2)c2ccccc12 (configuration not stated)
inactive: T-47D breast 87.5% | BT-549 breast 111% | MDA-MB-435 melanoma 51.2% | SW-620 colon 72.6% | MCF7 breast 95.7% | HCT-116 colon 53.5% | HCC-2998 colon 70% | KM12 colon 74.2%

CNC(=O)c1cc(Oc2ccc3nc(NC(=O)c4ccc5ncccc5c4)sc3c2)ccn1
inactive: T-47D breast 51.3% | BT-549 breast 82.4% | MDA-MB-435 melanoma 91.6% | SW-620 colon 112% | MCF7 breast 88% | HCT-116 colon 103% | HCC-2998 colon 106% | KM12 colon 101%

NC(=S)Cc1ccccc1
inactive: T-47D breast 101% | BT-549 breast 110% | MDA-MB-435 melanoma 97.7% | SW-620 colon 102% | MCF7 breast 91% | HCT-116 colon 104% | HCC-2998 colon 107% | KM12 colon 101%

CC(C)=CCC[C@](C)(O)[C@H]1CC[C@]2(C)[C@@H]1CC[C@@H]1[C@@]3(C)CC/C(=N/O)C(C)(C)[C@@H]3CC[C@]12C
inactive: MCF7 breast 10% [100 µM] | HCC-2998 colon 10.9% [100 µM] | KM12 colon 15.8% [100 µM]
active: T-47D breast 7.5% [100 µM] | BT-549 breast 1.19% [100 µM] | MDA-MB-435 melanoma 5.38% [100 µM] | SW-620 colon -48% [100 µM] | HCT-116 colon -9.52% [100 µM]

CCOc1cccc2c(NC(C)CCCN(CC)CC)c(C)cnc12 (configuration not stated)
inactive: T-47D breast 115% | BT-549 breast 99.8% | MDA-MB-435 melanoma 101% | SW-620 colon 96.6% | MCF7 breast 97.7% | HCT-116 colon 93.4% | HCC-2998 colon 115% | KM12 colon 99.1%

CCCCOC(=O)c1cccc([N+](=O)[O-])c1
inactive: T-47D breast 110% | BT-549 breast 104% | MDA-MB-435 melanoma 103% | SW-620 colon 103% | MCF7 breast 115% | HCT-116 colon 113% | HCC-2998 colon 98.5% | KM12 colon 108%

O=C(N=c1n(-c2ccccc2)nc2n1CCN2C1=NCCN1C(=O)c1ccc(Cl)cc1)c1ccc(Cl)cc1
inactive: T-47D breast 50.1% | BT-549 breast 59.6% | MDA-MB-435 melanoma 70.5% | SW-620 colon 68.3% | MCF7 breast 46% | HCT-116 colon 39.1% | HCC-2998 colon 85.8% | KM12 colon 60.7%

O=C(Nc1ccc(Oc2ccc(F)cc2)c(Cl)c1)c1cccnn1
inactive: T-47D breast 37.6% | BT-549 breast 103% | MDA-MB-435 melanoma 67.2% | SW-620 colon 94.1% | MCF7 breast 65.3% | HCT-116 colon 96.8% | HCC-2998 colon 89.1% | KM12 colon 79.2%

Cn1cc(-c2nnc(-c3cn(C)c4ncccc34)o2)c2ccccc21
active: MDA-MB-435 melanoma -32.8%
inactive: T-47D breast 12.2% | BT-549 breast 42.4% | SW-620 colon 26.7% | MCF7 breast 20.2% | HCT-116 colon 23% | HCC-2998 colon 65.7% | KM12 colon 22.1%

CCCCCCCCCCCCNC(=S)N/N=C/c1ccccc1O
inactive: T-47D breast 42.2% | BT-549 breast 108% | MDA-MB-435 melanoma 80.5% | SW-620 colon 91.8% | MCF7 breast 51% | HCT-116 colon 62.2% | HCC-2998 colon 78.2% | KM12 colon 68.8%

CCOC(=O)c1nn(C2CCCCO2)c2ccc(NC(=O)Cn3nnc4ccccc43)cc12 (configuration not stated)
inactive: T-47D breast 85.5% | BT-549 breast 96% | MDA-MB-435 melanoma 110% | SW-620 colon 105% | MCF7 breast 99.5% | HCT-116 colon 88.6% | HCC-2998 colon 111% | KM12 colon 104%

Cc1cnc([C@]23CC[C@@H](C)[C@H](C)[C@H]2C2=CC[C@@H]4[C@@]5(C)Cc6c([nH]c7ccccc67)C(C)(C)[C@@H]5CC[C@@]4(C)[C@]2(C)CC3)o1
inactive: T-47D breast 58% [100 µM] | BT-549 breast 46.5% [100 µM] | SW-620 colon 20.6% [100 µM] | MCF7 breast 46.8% [100 µM] | HCT-116 colon 17.3% [100 µM] | HCC-2998 colon 50% [100 µM] | KM12 colon 24.7% [100 µM]
active: MDA-MB-435 melanoma -16.7% [100 µM]

O=C1CC(c2ccccc2)Cc2nc3ccc(Br)cc3cc21 (configuration not stated)
inactive: T-47D breast 67.2% | SW-620 colon 25.1% | MCF7 breast 61.2% | HCC-2998 colon 27%
active: BT-549 breast 6.48% | MDA-MB-435 melanoma -39.8% | HCT-116 colon 5.56% | KM12 colon 8.94%

CSc1nc2c(c(=O)n1C)C1(C(=O)N(Cc3ccccc3)c3ccccc31)c1c(nc(SC)n(C)c1=O)N2
inactive: T-47D breast 63.7% | BT-549 breast 104% | MDA-MB-435 melanoma 107% | SW-620 colon 94.3% | MCF7 breast 82.6% | HCT-116 colon 93% | HCC-2998 colon 99.6% | KM12 colon 87.9%

Cc1ccccc1OC(=O)c1cccc(Cl)c1
inactive: T-47D breast 142% | BT-549 breast 107% | MDA-MB-435 melanoma 113% | SW-620 colon 101% | MCF7 breast 108% | HCT-116 colon 103% | HCC-2998 colon 99.8% | KM12 colon 101%

Source: PubChem BioAssay (NCI)
